Bioassay records from PubChem BioAssay.
ssDAF-12 act – S. stercoralis DAF-12 nuclear receptor activators, primary screen, cell-based, luminescence, HEK293, GRIP1 co-expression, lit1-tk-luc | Nuclear hormone receptor DAF-12 (Strongyloides stercoralis) | HEK293 ssDAF-12/GRIP1 lit1-tk-luc reporter; % of 3 µM dafachronic acid response | activation, % at 6.8 µM | 370,000 tested, 1% active | AID 652126, 2013;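 active means activation above the mean over all tested compounds plus 3 SD, cut at about 0.9% in these data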
hgDAF12 agonist – H. glycines DAF-12 receptor agonists, primary screen, cell-based, luminescence, HEK293, GAL4 fusion, UAS-luciferase; 370,000 tested, 1.8% active; HEK293 GAL4-hgDAF12 UAS-luciferase reporter, agonist luminescence; normalized to butyrate control; activation, % at 6.8 µM;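 active means activation above a cutoff set at the mean of all screened compounds plus 3 SD, cut at about 10% in these data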
DAX1 inh-1 – DAX1 (NR0B1) inhibitors, primary screen, cell-based, HEK293, Gal4-DAX1, luciferase luminescence; HEK293 Gal4-DAX1 luciferase reporter; inhibition, % at 6.75 µM; 340,000 tested, 0.99% active;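 active means inhibition above the mean over all tested compounds plus 3 SD, cut at about 4.2% in these data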;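 further: inhibition shows as a rise in luminescence from relieved DAX1 repression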
Target sequence (P51843 207-470 limits assumed): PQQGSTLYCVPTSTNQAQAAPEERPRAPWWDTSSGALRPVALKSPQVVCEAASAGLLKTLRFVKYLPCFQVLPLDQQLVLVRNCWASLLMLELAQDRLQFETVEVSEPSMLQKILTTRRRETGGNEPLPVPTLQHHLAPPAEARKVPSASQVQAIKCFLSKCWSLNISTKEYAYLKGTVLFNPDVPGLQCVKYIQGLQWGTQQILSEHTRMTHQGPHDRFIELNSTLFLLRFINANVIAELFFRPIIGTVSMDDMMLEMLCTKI
GAA850 FXN act – FXN promoter activators, primary screen, cell-based, luciferase luminescence, HEK293 lucGAA850; HEK293 lucGAA850 FXN promoter luciferase reporter, 24 h; percent of 10 µM SAHA response; activation, % at 6 µM; 360,000 tested, 0.56% active; AID 540364, 2011;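 active means activation above the average of all compounds screened plus 3 SD, cutoff fixed separately per campaign, cut at about 7.5% in these data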
hcDAF12 agonist – H. contortus DAF-12 nuclear receptor activators, primary screen, cell-based, luminescence, HEK293, lit1-tk-luc reporter; 370,000 tested, 1.4% active; activation, % at 6.8 µM; HEK293 hcDAF-12 lit1-tk-luc reporter; 0% DMSO, 100% Δ7-dafachronic acid; AID 652067, 2013;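 active means activation above the mean of all tested compounds plus 3 SD, cut at about 5.5% in these data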
DAX1 inh-2 – DAX1 (NR0B1) inhibitors on StAR promoter, primary screen, cell-based, luminescence, SF-1 (NR5A1), full-length DAX-1 | HEK293T StAR-luciferase reporter, SF-1/DAX-1 repression relief | AID 652010, 2013 | inhibition, % at 6.8 µM | 370,000 tested, 1.1% active;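 active means inhibition above the mean over all tested compounds plus 3 SD, cut at about 3.6% in these data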;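 further: higher inhibition means more luminescence from relief of DAX-1 repression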
GAA30 FXN cntr – GAA30 FXN promoter activators, confirmation, counter-screen for GAA850 frataxin promoter activator project, cell-based, luminescence, HEK293, lucGAA30, triplicate; shares compounds with GAA850 FXN act; HEK293 lucGAA30 FXN promoter luciferase, 24 h; DMSO = 0%, 5 µM ipriflavone = 100%; activation, % at 6 µM; 1,900 tested, 66% active; AID 588350, 2011;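 active means mean activation above the mean of solvent-only control wells plus 3 SD, cut at about 22% in these data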;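 further: counterscreen of GAA850 promoter hits where activity marks nonselective or luminescence artifacts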
FXN GAA850 conf – FXN GAA850 promoter activators in reporter cells, confirmation, cell-based, luminescence, HEK293 lucGAA850, triplicate. shares compounds with GAA850 FXN act. HEK293 lucGAA850 FXN promoter luciferase reporter, 24 h; 100% = activation by SAHA. activation, % at 6 µM. 1,900 tested, 86% active. AID 588351, 2011;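 active means mean activation above a set limit taken from the primary screen, cut at about 8% in these data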
A number is an active result. An excerpt weighted towards active compounds, which were near 4.5% of everything screened.

`Nc1c(C(=O)c2ccccc2)oc2ccc([N+](=O)[O-])cc12` gave ssDAF-12 act inactive, hgDAF12 agonist inactive, DAX1 inh-1 inactive, GAA850 FXN act 8.3, hcDAF12 agonist inactive, DAX1 inh-2 inactive, GAA30 FXN cntr 99 and FXN GAA850 conf 35.
`Cc1nnc(-c2ccccc2)o1` gave ssDAF-12 act inactive, hgDAF12 agonist inactive, DAX1 inh-1 inactive, GAA850 FXN act inactive, hcDAF12 agonist inactive and DAX1 inh-2 inactive.
`C=CCSc1nnc(-c2cc3c(s2)-c2ccccc2CC3)o1` gave ssDAF-12 act inactive, hgDAF12 agonist inactive, DAX1 inh-1 inactive, GAA850 FXN act 8.7, hcDAF12 agonist inactive, DAX1 inh-2 inactive, GAA30 FXN cntr 76 and FXN GAA850 conf 28.
Screening Cc1ccc(O)c(NC(=O)CCC2CCCCC2)c1 returned ssDAF-12 act inactive, hgDAF12 agonist inactive, DAX1 inh-1 inactive, GAA850 FXN act 8.3, hcDAF12 agonist inactive, DAX1 inh-2 inactive, GAA30 FXN cntr 91 and FXN GAA850 conf 35.
`O=C(c1ccco1)N1CCN(C(=O)c2ccccc2OCc2ccccc2)CC1` gave ssDAF-12 act inactive, hgDAF12 agonist inactive, DAX1 inh-1 inactive, GAA850 FXN act inactive, hcDAF12 agonist inactive and DAX1 inh-2 inactive.
Screening Nn1c(SCC(=O)Nc2ccc(Br)cn2)nnc1-c1n[nH]c2c1CCC2 returned ssDAF-12 act inactive, hgDAF12 agonist inactive, hcDAF12 agonist inactive and DAX1 inh-2 inactive.
CCOP(=O)(Nc1cccc2oc(=O)c3ccccc3c12)OCC was read as ssDAF-12 act inactive, hgDAF12 agonist inactive, DAX1 inh-1 inactive, GAA850 FXN act 7.8, hcDAF12 agonist inactive, DAX1 inh-2 inactive, GAA30 FXN cntr 25.2 and FXN GAA850 conf 17.5.
`CCN1C(=O)[C@H]2[C@@H](c3ccccc3)N3C(=O)N(c4cccc(F)c4)C(=O)[C@@]3(CC(C)C)[C@H]2C1=O` gave DAX1 inh-1 inactive, GAA850 FXN act 8.8, GAA30 FXN cntr 25 and FXN GAA850 conf inactive.
Cc1nc([N+](=O)[O-])c(Br)n1CC(=O)c1ccc2ccccc2c1 was read as ssDAF-12 act inactive, hgDAF12 agonist inactive, DAX1 inh-1 inactive, GAA850 FXN act 24, hcDAF12 agonist inactive, DAX1 inh-2 inactive, GAA30 FXN cntr 328 and FXN GAA850 conf 118.
For O=C(O)c1ccc2c(c1)C(=O)/C(=C\c1ccco1)C2=O the results were ssDAF-12 act inactive, hgDAF12 agonist inactive, DAX1 inh-1 inactive, GAA850 FXN act inactive, hcDAF12 agonist inactive and DAX1 inh-2 inactive.
`CC(=O)NCCC(=O)Nc1sc2c(c1-c1nc3ccccc3[nH]1)CCCC2` gave ssDAF-12 act inactive, hgDAF12 agonist inactive, DAX1 inh-1 inactive, GAA850 FXN act inactive, hcDAF12 agonist inactive and DAX1 inh-2 inactive.
`Cc1ccc(C2CC(c3ccco3)n3ncnc3N2)cc1` (stereo unspecified) gave ssDAF-12 act inactive, hgDAF12 agonist inactive, DAX1 inh-1 inactive, GAA850 FXN act 11, hcDAF12 agonist inactive, DAX1 inh-2 inactive, GAA30 FXN cntr inactive and FXN GAA850 conf inactive.
For COC(=O)[C@]12C[C@H](CC(=O)N3CCN(C(=O)c4ccco4)CC3)C(=O)N(Cc3ccc(Cl)cc3Cl)C1=C[C@H](C(C)C)O[C@@H]2C1CC1 the results were ssDAF-12 act inactive, hgDAF12 agonist inactive, hcDAF12 agonist inactive and DAX1 inh-2 inactive.
For CCCn1c(=O)c(C(=O)NCCc2ccccc2)c(O)c2ccccc21 the results were ssDAF-12 act inactive, hgDAF12 agonist inactive, DAX1 inh-1 inactive, GAA850 FXN act inactive, hcDAF12 agonist inactive and DAX1 inh-2 inactive.
CC(C)CN1C(=O)C[C@@]2(C(=O)N(C)c3ccc(NS(=O)(=O)c4ccc(F)cc4)cc32)C1c1ccccc1 (stereo partly specified) was read as ssDAF-12 act inactive, hgDAF12 agonist inactive, hcDAF12 agonist inactive and DAX1 inh-2 inactive.
Screening CC(=O)c1cccc(N2C(=NC(=O)COc3ccccc3)SC3CS(=O)(=O)CC32)c1 (stereo unspecified) returned ssDAF-12 act inactive, hgDAF12 agonist inactive, DAX1 inh-1 inactive, GAA850 FXN act inactive, hcDAF12 agonist inactive and DAX1 inh-2 inactive.
CCCn1c(SCc2ccc(Cl)cc2)nc2c1c(=O)[nH]c(=O)n2C was read as ssDAF-12 act inactive, hgDAF12 agonist inactive, DAX1 inh-1 inactive, GAA850 FXN act 9.3, hcDAF12 agonist inactive, DAX1 inh-2 inactive, GAA30 FXN cntr inactive and FXN GAA850 conf 14.7.
C/C=C/Cn1c(SCc2ccc(Cl)cc2)nc2c1c(=O)[nH]c(=O)n2C was read as ssDAF-12 act inactive, hgDAF12 agonist inactive, DAX1 inh-1 inactive, GAA850 FXN act 10.6, hcDAF12 agonist inactive, DAX1 inh-2 inactive, GAA30 FXN cntr inactive and FXN GAA850 conf 16.7.
Screening CC(=O)N(C)c1ccc(OCC(O)Cn2c3ccc(Cl)cc3c3cc(Cl)ccc32)cc1 (stereo unspecified) returned ssDAF-12 act inactive, hgDAF12 agonist inactive, DAX1 inh-1 inactive, GAA850 FXN act 10, hcDAF12 agonist inactive, DAX1 inh-2 inactive, GAA30 FXN cntr inactive and FXN GAA850 conf 11.
COc1ccc(C2/C=C\CN(CC(C)C)CC(=O)N2Cc2cccc(F)c2)cc1 (stereo unspecified) was read as ssDAF-12 act inactive, hgDAF12 agonist inactive, DAX1 inh-1 inactive, GAA850 FXN act inactive, hcDAF12 agonist inactive and DAX1 inh-2 inactive.
Nc1n[nH]c(N)c1N=Nc1ccc(Cl)cc1 was read as ssDAF-12 act inactive, hgDAF12 agonist 13.2, DAX1 inh-1 inactive, GAA850 FXN act 8.7, hcDAF12 agonist inactive, DAX1 inh-2 inactive, GAA30 FXN cntr 71.0 and FXN GAA850 conf 14.7.
Cc1ccc(Nc2nnc(SCC3CCCCO3)s2)cc1 (stereo unspecified) was read as ssDAF-12 act inactive, hgDAF12 agonist inactive, DAX1 inh-1 inactive, GAA850 FXN act inactive, hcDAF12 agonist inactive and DAX1 inh-2 inactive.
